Results from PubChem BioAssay AID738 (SRMLSC, 2007).
About 4,900 (5%) of roughly 98,000 compounds were called active. Shown is part of a subset that was picked to be rich in actives. A number with no mark means an inactive call. Rule as the data show it: active = inhibition above about 30%; inactive = the rest.

Assay: yeast control strain growth suppression – counter-screen for post-Golgi transport modulator project, primary screen (AID 738)
Settings: efflux-deficient yeast background strain, growth absorbance A615, 16 h; at 10 µM; active compounds read high

First: C=CCNC(=O)c1cc2nc(C3CC3)cc(C(F)F)n2n1
Second: Cc1cc(NC(=O)CN2CCCC(C)C2)n(-c2nc3ccccc3s2)n1 (configuration not stated)
The inhibition of the first is lower: 11% for the first, 19.3% for the second.

First: O=C1CC(NNc2ccccc2)C(=O)N1c1cccc(Cl)c1 (configuration not stated)
Second: COC(=O)c1cc(C(=O)OC)cc(N2C(=O)CC(N3CCN(c4ccccc4)CC3)C2=O)c1 (configuration not stated)
The inhibition of the first is lower: -2.74% for the first, -1.95% for the second.

First: COc1ccc(Oc2coc3cc(OC(=O)c4cncc(Br)c4)ccc3c2=O)cc1
Second: COc1ccc(/C=C2\CCCC3C2=NN(C(=O)c2scnc2C)C3c2ccc(OC)cc2)cc1 (configuration not stated)
The inhibition of the first is lower: -3.94% for the first, 9.28% for the second.

Going from COc1ccc(C(=S)Nc2ccccc2)cc1 to Cc1cc(Nc2ccccc2)nc(N)n1, the inhibition rises from -2.5% to 4.89%.

Going from CS(=O)(=O)N(CC(=O)Nc1ccc(F)cc1F)c1cccc([N+](=O)[O-])c1 to CCOC(=O)C1=C(CN2CCc3ccccc32)NC(=O)NC1c1cccc([N+](=O)[O-])c1 (configuration not stated), the inhibition rises from -6.14% to 1.33%.

First: Cc1ccc(C(=O)c2c(NC(=O)c3ccccc3)sc(C)c2C)cc1
Second: CCOC(=O)c1nn(-c2cccc(C)c2)cc1C(=O)c1ccccc1
The inhibition of the first is lower: 4.53% for the first, 12.9% for the second.

First: COC(=O)c1c(NC(=O)c2cccs2)sc2c1CCCC2
Second: Cc1[nH]c(=O)c(C(=O)/C=C/c2ccccc2)c2c1CCCC2
The inhibition of the first is lower: 10.9% for the first, 24.5% for the second.

Compared with CN1C(=O)C(CC(N)=O)N(NC(=O)c2ccc(Cl)cc2)C1=S (configuration not stated), COCCOC(=O)C1=C(C)NC(=O)NC1c1ccc(Cl)cc1 (configuration not stated) is higher in inhibition: -2.73% for the first, 2.51% for the second.

Going from C=CCn1c(Oc2ccc(C(=O)OC)cc2)nc2c1c(=O)n(C)c(=O)n2C to COc1ccc2c(c1)CCc1c(C(=O)Nc3c(C)n(C)n(-c4ccccc4)c3=O)noc1-2, the inhibition rises from 11.7% to 21%.

Compared with Cc1nc(C)c(C(=O)N(c2ccc(C)c(C)c2)C(C(=O)NCc2ccco2)c2ccccc2)s1 (configuration not stated), O=C(CSc1nnc(-c2cccs2)n1-c1ccccc1)NCc1ccco1 is higher in inhibition: -4.44% for the first, 6.51% for the second.

Compared with O=C(COc1ncnc2c(Cl)cc(Cl)cc12)N1CCN(S(=O)(=O)c2ccccc2)CC1, Cc1nnc(SCC(=O)N2CCN(c3ccccc3)CC2)n1-c1ccccc1 is higher in inhibition: 0.78% for the first, 2.49% for the second.

Going from Cc1nn(CC(=O)Nc2nc3ccccc3s2)c(C)c1[N+](=O)[O-] to Cc1nnc(SCC(=O)N2CCc3ccccc3C2)s1, the inhibition rises from -2.54% to 1.25%.

First: CCC(C)(C)n1nnnc1C(c1ccccc1OC)N1CCSCC1 (configuration not stated)
Second: CCC(C)(C)n1nnnc1C(c1cccs1)N1CCN(Cc2ccccc2)CC1 (configuration not stated)
The inhibition of the first is higher: 17.9% for the first, 3.99% for the second.

Going from CCOc1ccc(C(O)Cn2c(=N)n(CCN3CCCCC3)c3ccccc32)cc1 (configuration not stated) to CCCCOc1ccc(C(C)(O)CCN2CCOCC2)cc1 (configuration not stated), the inhibition rises from 7.31% to 12.6%.

First: O=C(CSc1nc(-c2ccco2)cc(C(F)(F)F)n1)NCc1cccs1
Second: FC(F)(F)c1cc(-c2ccco2)nc(N2CCOCC2)n1
The inhibition of the first is lower: 8.94% for the first, 16.9% for the second.

Compared with CCOC(=O)c1cnc(SC)nc1Sc1ccc(Cl)cc1Cl, COc1cccc2c1OCC(C(=O)NCc1ccc(Cl)cc1Cl)=C2 is higher in inhibition: 3.77% for the first, 9.54% for the second.

First: Cc1ccc(NS(=O)(=O)c2c(C)[nH]c(=O)[nH]c2=O)cc1C
Second: COCCN1C(=O)c2oc3c(C)cc(C)cc3c(=O)c2C1c1cccc(O)c1 (configuration not stated)
The inhibition of the first is higher: 11.7% for the first, 4.63% for the second.

First: O=C(Cc1ccccc1)N/N=C/c1ccc(Cl)cc1Cl
Second: CNC(=S)NNC(=O)c1sccc1OCc1ccccc1
The inhibition of the first is lower: 24.5% for the first, 26.7% for the second.

Compared with COc1ccc2c(c1)CCc1c(C(=O)N3CCCC3)noc1-2, CCn1cc(C(=O)N2CCN(Cc3ccc4c(c3)OCO4)CC2)c2cc(OC)c(OC)cc2c1=O is lower in inhibition: -1.03% for the first, -2.75% for the second.

Going from O=c1cc(C(F)(F)F)[nH]c(=O)n1C1CCCCC1 to Cc1nn(C)cc1/C=C1\CCC/C(=C\c2cn(C)nc2C)C1=O, the inhibition falls from 23.5% to 12.9%.

Compared with COCCN(C(=O)c1ccco1)c1nnc(-c2ccc(OC)cc2)s1, CCn1c(SCC(=O)c2ccc3ccccc3c2)nnc1-c1cccs1 is lower in inhibition: 10% for the first, 5.6% for the second.

First: CCOC(=O)CNC(=O)CSc1nnnn1-c1cc(C)ccc1C
Second: CNC(=O)CSc1nnnn1-c1ccc(C)cc1C
The inhibition of the first is lower: 3.59% for the first, 24.1% for the second.

First: CC(C)C(NS(=O)(=O)c1cccs1)C(=O)Nc1nc(C(C)(C)C)cs1 (configuration not stated)
Second: O=C(NC1=NCCS1)[C@H](Cc1ccccc1)N1C(=O)c2ccccc2C1=O
The inhibition of the first is higher: 16.8% for the first, -1.98% for the second.

Going from CS(=O)(=O)N(CC(=O)N1CCN(Cc2ccc3c(c2)OCO3)CC1)c1ccc2c(c1)OCO2 to Cc1ccc(NC(=O)N2CCC(O)(c3cccnc3)CC2)cc1, the inhibition falls from 2.83% to -0.9%.

Going from Cc1ccccc1OCc1nnc(SCC(=O)N2c3ccccc3Sc3ccc(Cl)cc32)o1 to Nc1c(-c2ccc(F)cc2)cnc2ncnn12, the inhibition falls from 5.3% to 1.38%.

For O=C1CC(c2ccccc2)C(=O)N1c1cccc(O)c1 (configuration not stated), the inhibition was 47.5% (active).
For Cc1ccc(C(=O)c2c(NC(=O)c3ccncc3)sc3c2CCCC3)cc1, the inhibition was 65.8% (active).
For CCOC(=O)N1CCN(CC(=O)Nc2cc(C)nn2-c2nc3ccccc3s2)CC1, the inhibition was 42% (active).
In the case of CCC(C)(C)n1nnnc1C(c1cccs1)N1CCN(c2nc3ccccc3s2)CC1 (configuration not stated), the inhibition is reported as 34.9% (active).
With O=C(CSc1nc(-c2ccco2)cc(C(F)(F)F)n1)N1CCc2ccccc2C1 the inhibition was 30.3% (active).
In the case of CCCOc1ccc(C2c3c(oc4cc(C)c(C)cc4c3=O)C(=O)N2CCCN2CCOCC2)cc1 (configuration not stated), the inhibition is reported as 42.7% (active).
For COc1ccc2c(c1)CCc1c(C(=O)N3CCc4ccccc4C3)noc1-2, the inhibition was 44.9% (active).
For CCOC(=O)c1c(-c2ccc(C)cc2C)csc1NC(=O)CSc1nnnn1C, the inhibition was 66.1% (active).
For COc1cc(Cl)c(S(=O)(=O)N2CCN(Cc3ccc4c(c3)OCO4)CC2)cc1Cl, the inhibition was 60.2% (active).
In the case of CCOC(=O)C1=C(CN2CCc3ccccc32)NC(=O)NC1c1ccc(Cl)cc1 (configuration not stated), the inhibition is reported as 40.8% (active).
In the case of O=C(CSc1nnc(-c2cccs2)n1-c1ccccc1)N1CCN(C(=O)c2ccco2)CC1, the inhibition is reported as 37.9% (active).
With O=C(CSc1nnc(-c2cccs2)n1Cc1ccccc1)N1CCc2ccccc2C1 the inhibition was 40.2% (active).
